Our source for the outcome and AC50 values is PubChem BioAssay (EPA / NIEHS).

Activity calls are given as the source filed them. The calls were made as follows: active = hit-call score of the fitted dose curve at least 0.9, where 1 is the maximum; inactive = score below 0.9.

Test [1] can be described thus: ATG_CRE_CIS: Attagene CIS-FACTORIAL HepG2 Assay for human cAMP Responsive Element (CRE) binding protein 3 (AID 2282926). As to conditions: HepG2 CRE cis-reporter, Attagene multiplexed mRNA; actives raise or lower the signal. In short, it runs like this: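 Readout: fluorescently labelled reporter transcripts resolved by capillary electrophoresis after RT-PCR, taken 24 h post-dosing in transfected HepG2. Endogenous transcription factor activity drives each cis-element reporter; gain or loss of signal fitted relative to DMSO control.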

Test [2] deals with CCAAT/enhancer-binding protein beta (Homo sapiens) (UniProt P17676). Nature of the test: ATG_C_EBP_CIS: Attagene CIS-FACTORIAL HepG2 Assay for human CCAAT/Enhancer Binding Protein (C/EBP) beta (AID 2282927). As to conditions: HepG2 Attagene cis-factorial transcription factor reporter; actives raise or lower the signal. In short, it runs like this: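 Following a 24 h incubation with test chemical, transfected HepG2 cells yielded RNA whose reporter transcripts were quantified by RT-PCR and fluorescent capillary electrophoresis, with DMSO serving as baseline for bidirectional fitting.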
CCAAT/enhancer-binding protein beta (Homo sapiens), sequence (P17676 whole entry, looked up): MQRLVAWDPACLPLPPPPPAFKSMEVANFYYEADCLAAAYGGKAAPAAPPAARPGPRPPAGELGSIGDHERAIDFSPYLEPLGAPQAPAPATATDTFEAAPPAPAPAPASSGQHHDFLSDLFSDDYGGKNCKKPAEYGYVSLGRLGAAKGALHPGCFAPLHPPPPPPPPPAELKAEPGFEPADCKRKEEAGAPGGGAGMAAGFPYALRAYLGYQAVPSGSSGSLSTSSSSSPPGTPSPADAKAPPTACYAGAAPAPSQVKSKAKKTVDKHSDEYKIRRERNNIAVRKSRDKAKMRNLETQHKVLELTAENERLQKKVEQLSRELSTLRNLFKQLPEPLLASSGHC

A short description of test [3]: ATG_CMV_CIS: Attagene CIS-FACTORIAL HepG2 Assay for human CMV (Internal Marker) (AID 2282928).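 Also: endpoint acts as a background internal control marker rather than a target.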 Conditions: HepG2 CMV promoter reporter, transcription factor profiling; actives raise or lower the signal. In short, it runs like this:
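Reporter transcripts from transfected HepG2 cells are isolated after 24 h of chemical dosing, reverse-transcribed and amplified. Fragments labeled with 6-FAM are cut with HpaI and quantified by capillary electrophoresis; DMSO defines baseline.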

Test [4] in a line: ATG_DR4_LXR_CIS: Attagene CIS-FACTORIAL HepG2 Assay for human Liver X Receptor (LXR), DR4 submotif (AID 2282929). Conditions: HepG2 Attagene DR4 cis-reporter, mRNA transcription; actives raise or lower the signal. In short, it runs like this: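 HepG2 cells transiently transfected with cis-promoter-driven multiplexed reporter units (DR4 element) were dosed for 24 h. Reporter mRNA was quantified by RT-PCR, fluorescent primer extension, HpaI digestion and capillary electrophoresis; bidirectional fitting versus DMSO baseline.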

Test [5] addresses Aryl hydrocarbon receptor (Homo sapiens) (UniProt P35869). Put plainly: ATG_Ahr_CIS: Attagene CIS-FACTORIAL HepG2 Assay for human Aryl Hydrocarbon Receptor (Ahr) (AID 2282930). As to conditions: HepG2 AhR cis-factorial reporter transcription; actives raise or lower the signal. In short, it runs like this: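 Values derive from bidirectional fitting against DMSO negative control. Underlying signal: cis-element reporter mRNA in transiently transfected HepG2, harvested 24 h post-dose and measured by RT-PCR plus capillary electrophoresis.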

Test [6] in a line: ATG_AP_1_CIS: Attagene CIS-FACTORIAL HepG2 Assay for human Activator Protein 1 (AP-1) (AID 2282931). Conditions: HepG2 Attagene cis-factorial AP-1 reporter mRNA; actives raise or lower the signal. In short, it runs like this: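 HepG2 cells transiently transfected with cis-element-driven multiplex reporter units; 24 h compound exposure. Reporter mRNA quantified by RT-PCR, FAM-labelled fragments resolved by capillary electrophoresis; bidirectional fit versus DMSO baseline.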

Test [7] in a line: ATG_BRE_CIS: Attagene CIS-FACTORIAL HepG2 Assay for human Bone Morphogenetic Protein (BMP) Response Element (BRE) (AID 2282933). As to conditions: HepG2 BMP response element reporter, Attagene transcription factor profiling; actives raise or lower the signal. In short, it runs like this:
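Endogenous transcription factor activity at a BMP response element was monitored in transfected HepG2 cells 24 h after dosing. Fluorescent RT-PCR products were resolved by capillary electrophoresis, and activity was fitted in both directions versus DMSO.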

Test [8] addresses Retinoic acid receptor alpha (Homo sapiens) (UniProt P10276). Nature of the test: ATG_DR5_RAR_CIS: Attagene CIS-FACTORIAL HepG2 Assay for human Retinoic Acid Receptor Alpha (RARE), DR5 submotif (AID 2282934).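 As to AC50: reporter responds to endogenous RAR alpha beta and gamma in HepG2 not RARA alone.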 As to conditions: HepG2 Attagene cis-factorial RARE DR5 reporter, mRNA; actives raise or lower the signal. In short, it runs like this: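 Endpoint fitted in both directions relative to DMSO as negative control. It reflects DR5 cis-element reporter mRNA induction in transiently transfected HepG2 cells, measured 24 h after dosing through RT-PCR and fluorescent capillary electrophoresis.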

Test [9] has as its target Transcription factor E2F1 (Homo sapiens) (UniProt Q01094). Put plainly: ATG_E2F_CIS: Attagene CIS-FACTORIAL HepG2 Assay for human E2F Transcription Factor 1 (AID 2282935). As to conditions: HepG2 Attagene cis-reporter, E2F reporter RNA transcripts; actives raise or lower the signal. In short, it runs like this: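 In this cis-factorial format, endogenous factor activity drives transfected reporters in HepG2; transcripts collected at 24 h are quantified by fluorescence after RT-PCR and capillary separation.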

A short description of test [10]: ATG_E_Box_CIS: Attagene CIS-FACTORIAL HepG2 Assay for human Enhancer Box (E-box) (AID 2282936). As to conditions: HepG2 E-box cis-reporter transcription, actives raise or lower the signal. In short, it runs like this:
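Measured 24 h post-dosing in HepG2 cells transfected with multiple cis-regulated reporter units, signal being reporter mRNA induction detected by fluorescent RT-PCR with capillary electrophoresis; gain or loss fitted against DMSO.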

Test [11] is described as follows: ATG_M_61_CIS: Attagene CIS-FACTORIAL HepG2 Assay for M61 Transcription Factor (Internal Marker) (AID 2282937). As to conditions: HepG2 Attagene CIS-FACTORIAL M61 internal marker reporter; actives raise or lower the signal. In short, it runs like this: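 HepG2 cells transiently transfected with cis-element-driven multiple reporter transcription units, dosed for 24 h. Reporter mRNA measured by RT-PCR, 6-FAM primer-extension labelling, HpaI digestion and capillary electrophoresis; bidirectional fit versus DMSO baseline.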

Test [12] can be described thus: ATG_EGR_CIS: Attagene CIS-FACTORIAL HepG2 Assay for human Early Growth Response 1 (EGR1) (AID 2282938). As to conditions: HepG2 Attagene CIS-FACTORIAL EGR reporter mRNA; actives raise or lower the signal. In short, it runs like this: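 HepG2 cells transiently transfected with cis-promoter-driven multiplexed reporter transcription units; reporter mRNA measured 24 h after compound dosing by RT-PCR, 6-FAM primer extension, HpaI digestion and capillary electrophoresis. Bidirectional fit versus DMSO baseline.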

A short description of test [13]: ATG_Ets_CIS: Attagene CIS-FACTORIAL HepG2 Assay for human Erythroblast Transformation Specific (ETS) (AID 2282941). Conditions: HepG2 ETS cis-reporter transcription, actives raise or lower the signal. In short, it runs like this:
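Bidirectional fit versus DMSO of reporter mRNA signal, detected by RT-PCR and capillary electrophoresis in HepG2 cells transiently transfected with cis-element reporters and dosed 24 h.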

For test [14], the target named is Hepatocyte nuclear factor 3-beta (Homo sapiens) (UniProt Q9Y261). Nature of the test: ATG_FoxA2_CIS: Attagene CIS-FACTORIAL HepG2 Assay for human Forkhead box A2 (FOXA2) (AID 2282942). As to conditions: HepG2 cis-reporter transcription factor activity, 24 h; actives raise or lower the signal. In short, it runs like this: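 HepG2 cells transiently transfected with multiple cis-regulated reporter transcription units, dosed for 24 h. Reporter mRNA measured by RT-PCR, 6-FAM labelling, HpaI digestion and capillary electrophoresis; bidirectional fitting against DMSO baseline.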
Hepatocyte nuclear factor 3-beta (Homo sapiens), sequence (Q9Y261 whole entry, looked up): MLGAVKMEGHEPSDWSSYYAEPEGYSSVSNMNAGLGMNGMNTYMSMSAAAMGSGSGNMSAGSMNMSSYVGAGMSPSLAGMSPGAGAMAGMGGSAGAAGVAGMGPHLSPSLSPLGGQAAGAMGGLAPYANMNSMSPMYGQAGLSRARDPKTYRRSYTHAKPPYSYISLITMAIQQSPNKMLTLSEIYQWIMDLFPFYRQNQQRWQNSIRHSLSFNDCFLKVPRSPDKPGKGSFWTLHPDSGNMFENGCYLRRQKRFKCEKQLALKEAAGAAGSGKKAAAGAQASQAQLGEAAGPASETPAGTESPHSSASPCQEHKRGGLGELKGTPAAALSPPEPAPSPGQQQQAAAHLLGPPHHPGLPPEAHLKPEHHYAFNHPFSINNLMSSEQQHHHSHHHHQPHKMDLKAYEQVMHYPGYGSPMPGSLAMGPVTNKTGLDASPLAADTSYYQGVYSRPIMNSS

A short description of test [15]: ATG_FoxO_CIS: Attagene CIS-FACTORIAL HepG2 Assay for human Forkhead box O (FoxO) (AID 2282943). Conditions: HepG2 Attagene cis-reporter, FoxO element, mRNA; actives raise or lower the signal. In short, it runs like this:
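Values reflect reporter mRNA induction or loss in HepG2 cells 24 h post-dosing, fitted bidirectionally with DMSO as negative control and baseline. Detection used RT-PCR and fluorescence capillary electrophoresis.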

Test [16] can be described thus: ATG_GATA_CIS: Attagene CIS-FACTORIAL HepG2 Assay for human GATA Binding Protein (AID 2282944). Conditions: HepG2 GATA cis-element reporter, Attagene multiplex mRNA; actives raise or lower the signal. In short, it runs like this: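 Endogenous transcription factor activity was captured through cis-promoter-driven reporters in transfected HepG2 cells. After 24 h exposure, reporter transcripts were quantified by RT-PCR with fluorescent capillary electrophoresis, and responses fitted both directions against DMSO.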

A short description of test [17]: ATG_GLI_CIS: Attagene CIS-FACTORIAL HepG2 Assay for human Zinc Finger Protein GLI1 (AID 2282945). Conditions: HepG2, Attagene cis-factorial reporter mRNA, GLI element; actives raise or lower the signal. In short, it runs like this:
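HepG2 cells transiently transfected with cis-promoter multiplexed reporter units report endogenous transcription factor activity. After 24 h chemical exposure, reporter mRNA was quantified by RT-PCR, 6-FAM labelling, HpaI digestion and capillary electrophoresis, with bidirectional fitting against DMSO.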

A short description of test [18]: ATG_AP_2_CIS: Attagene CIS-FACTORIAL HepG2 Assay for human Activator Protein 2 (AP-2) (AID 2282932). As to conditions: HepG2 AP-2 cis-reporter, Attagene transcription factor profiling; actives raise or lower the signal. In short, it runs like this: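 Assay in transfected HepG2 with promoter-regulated reporters, 24 h incubation after dosing. Signal is reporter mRNA fluorescence (RT-PCR, capillary electrophoresis), analysed for both increases and decreases relative to DMSO controls.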

Test [19] can be described thus: ATG_M_19_CIS: Attagene CIS-FACTORIAL HepG2 Assay for M19 Transcription Factor (Internal Marker) (AID 2282939). As to conditions: HepG2 Attagene CIS-FACTORIAL M19 internal marker reporter; actives raise or lower the signal. In short, it runs like this:
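Background-control endpoint from a multiplexed HepG2 reporter panel. Cells carrying cis-regulated reporter constructs are treated 24 h, then reporter transcripts are amplified, fluorescently labelled and sized by capillary electrophoresis. DMSO defines baseline.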

Test [20] in a line: ATG_ERE_CIS: Attagene CIS-FACTORIAL HepG2 Assay for Estrogen Response Element (ERE) (AID 2282940). Conditions: HepG2 ERE cis-reporter, Attagene RNA transcript; actives raise or lower the signal. In short, it runs like this: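 Cells used were human hepatoma HepG2, transfected with multiple reporter transcription units under cis-regulatory promoters. Reporter mRNA, read 24 h post-dosing via fluorescent RT-PCR products on capillary electrophoresis, was fitted bidirectionally relative to DMSO.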

Aryl hydrocarbon receptor (Homo sapiens), sequence (P35869 whole entry, looked up): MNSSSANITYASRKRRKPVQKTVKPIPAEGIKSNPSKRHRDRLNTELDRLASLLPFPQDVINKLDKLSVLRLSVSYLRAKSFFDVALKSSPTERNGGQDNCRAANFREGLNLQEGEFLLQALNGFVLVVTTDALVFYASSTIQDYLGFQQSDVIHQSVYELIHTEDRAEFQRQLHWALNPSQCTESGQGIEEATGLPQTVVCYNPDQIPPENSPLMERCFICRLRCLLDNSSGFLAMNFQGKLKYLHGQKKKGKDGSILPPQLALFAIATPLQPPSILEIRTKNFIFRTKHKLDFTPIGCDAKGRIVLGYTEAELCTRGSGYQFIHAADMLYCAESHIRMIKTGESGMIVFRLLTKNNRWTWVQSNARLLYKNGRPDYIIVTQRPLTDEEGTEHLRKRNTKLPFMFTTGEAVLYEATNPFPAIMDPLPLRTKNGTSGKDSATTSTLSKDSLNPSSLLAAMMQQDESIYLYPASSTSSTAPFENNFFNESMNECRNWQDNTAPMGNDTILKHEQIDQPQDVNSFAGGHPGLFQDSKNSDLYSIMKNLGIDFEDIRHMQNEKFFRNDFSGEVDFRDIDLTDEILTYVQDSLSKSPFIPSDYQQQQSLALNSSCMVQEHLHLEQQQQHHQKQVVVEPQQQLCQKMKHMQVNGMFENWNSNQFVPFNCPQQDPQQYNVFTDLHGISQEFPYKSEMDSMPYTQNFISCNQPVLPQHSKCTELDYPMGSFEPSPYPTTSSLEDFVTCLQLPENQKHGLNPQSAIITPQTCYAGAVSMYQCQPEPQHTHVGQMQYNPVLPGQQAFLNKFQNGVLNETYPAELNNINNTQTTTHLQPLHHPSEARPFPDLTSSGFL
Transcription factor E2F1 (Homo sapiens), sequence (Q01094 whole entry, looked up): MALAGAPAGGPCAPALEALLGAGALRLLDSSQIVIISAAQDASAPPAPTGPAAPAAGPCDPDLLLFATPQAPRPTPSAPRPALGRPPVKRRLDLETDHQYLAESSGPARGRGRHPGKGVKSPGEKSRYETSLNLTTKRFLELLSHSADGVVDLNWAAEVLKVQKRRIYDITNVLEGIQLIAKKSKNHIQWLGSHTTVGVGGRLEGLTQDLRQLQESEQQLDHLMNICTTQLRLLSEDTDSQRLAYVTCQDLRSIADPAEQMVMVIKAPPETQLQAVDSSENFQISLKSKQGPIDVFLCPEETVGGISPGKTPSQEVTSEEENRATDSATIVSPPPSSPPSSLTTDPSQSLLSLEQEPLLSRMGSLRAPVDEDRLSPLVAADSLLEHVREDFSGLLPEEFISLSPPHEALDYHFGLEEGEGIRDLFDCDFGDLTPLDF
Retinoic acid receptor alpha (Homo sapiens), sequence (P10276 whole entry, looked up): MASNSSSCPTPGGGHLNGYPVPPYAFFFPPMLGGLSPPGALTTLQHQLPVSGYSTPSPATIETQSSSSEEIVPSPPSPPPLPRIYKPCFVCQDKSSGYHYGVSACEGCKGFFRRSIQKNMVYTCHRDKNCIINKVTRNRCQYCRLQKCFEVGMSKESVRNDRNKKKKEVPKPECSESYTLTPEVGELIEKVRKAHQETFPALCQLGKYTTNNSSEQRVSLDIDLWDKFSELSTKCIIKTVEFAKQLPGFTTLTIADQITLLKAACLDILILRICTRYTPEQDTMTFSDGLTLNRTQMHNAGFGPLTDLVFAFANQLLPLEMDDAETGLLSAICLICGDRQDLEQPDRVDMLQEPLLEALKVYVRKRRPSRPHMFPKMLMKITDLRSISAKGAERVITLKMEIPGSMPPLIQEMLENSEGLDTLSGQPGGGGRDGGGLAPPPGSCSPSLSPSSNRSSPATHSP

With `Clc1ccccc1Cl`, the compound was called inactive in [1], in [2], in test [3], in test [4], in [5] and in [6]. Besides, the outcome in test [7], in test [8], in test [9], in test [10], in [11] and in test [12] was inactive. In addition, the compound was classed as inactive in test [13], in test [14], in test [15], in test [16] and in [17].

On to `CC(C)N(Cc1ccccc1)C(=O)C(C)(C)C`, for which the result in [1], in test [2], in [3], in [4], in test [5] and in test [6] was inactive. For the same compound, the result in test [7], in [8], in test [10], in [11], in [12] and in test [13] was inactive. Besides, the call in test [14], in test [15] and in [16] was inactive.

`N#CC(Br)Br`: the compound was called inactive in [1], in test [2], in test [3], in test [4], in test [5] and in test [6]. In addition, the result in [18], in [7], in [8], in test [10], in test [11] and in test [12] was inactive. The result in [19], in [13], in [14], in test [15], in test [16] and in [17] was inactive. Also, the AC50 (as a rule, the midpoint of the concentration-response curve, whichever way the signal moves) in test [20] is 76.7 µM (active).

On to `CO[C@@H]1[C@H](OC(=O)NC(=O)CCl)CC[C@]2(CO2)[C@H]1[C@@]1(C)O[C@@H]1CC=C(C)C`, for which the compound was called inactive in [1], in test [2], in test [3], in test [5], in test [6] and in test [18]. The outcome in [7], in test [8], in test [10], in [11], in test [12] and in test [20] was inactive. Also, the compound was called inactive in test [14], in [15], in test [16] and in test [17]. Further, the figures for the AC50 in [4] and in test [13] were 10.2 µM (active) and 47.8 µM (active), respectively.

Turning to `CCCCCCCCn1sccc1=O`, the AC50 in test [1] was 14.4 µM (active); in test [3] it was 19.1 µM (active); in test [7], 11.6 µM (active); in [12] it was 18.2 µM (active); in [13] it was 14.8 µM (active); in [15] it was 18.3 µM (active). Besides, in [16], the AC50 is 18.4 µM (active). The outcome in [2], in test [4], in test [5], in test [6], in [18] and in test [9] was inactive. For the same compound, the result in test [10], in test [11], in test [19], in test [20] and in [14] was inactive.

In the case of `Cc1ccc([N+](=O)[O-])cc1`, the compound was called inactive in [1], in test [2], in test [3], in test [4], in test [5] and in test [6]. Also, the outcome in [7], in test [9], in test [10], in [11], in test [12] and in test [19] was inactive. The outcome in test [20], in test [13], in test [14], in test [15], in test [16] and in test [17] was inactive.

For the compound `Cn1cc(-c2ccccc2)c(=O)c(-c2cccc(C(F)(F)F)c2)c1`, the AC50 is 79.1 µM (active) in [1]; 66.9 µM (active) in [2]; 73.7 µM (active) in test [4]; 69.1 µM (active) in test [5]; 15.3 µM (active) in test [8]; 55 µM (active) in [10]. The outcome in [3], in test [6], in [18], in test [7], in test [9] and in [11] was inactive. The result in [12], in test [20], in test [13], in [14], in test [15] and in test [16] was inactive.
